Reference: PubChem BioAssay (Tox21)
Records with an inconclusive call do not appear. The source made the active and inactive calls. Calls follow the shape of the dose curve; as a rule, active = well fitted inhibition curve with a large enough effect in the repeat runs; inconclusive = weak or mixed curves; inactive = flat fitted curve, though single readings scatter.

Assay: qHTS assay to identify small molecule HDAC inhibitors (AID 1259364); also: nearly all actives have a fitted effect of over 45% in size; as to activity change, negative = inhibition: top concentration of the series differs between compounds
Settings: HCT-116 HDAC-Glo I/II luminescence, 2 h; series mostly up to 92.4 µM; activity change, negative = inhibition: at the top concentration
Description: U.S. Tox21 Program National Center for Advancing Translational Sciences [NCATS] NIH Chemical Genomics Center [NCGC] U.S. Environmental Protection Agency [EPA] National Institutes of Environmental Health Sciences [NIEHS] National Toxicology Program [NTP] U.S. Food and Drug Administration [FDA] Tox21 Assay Overview: Histone deacetylases (HDACs) are a group of epigenetic enzymes that regulate gene expression by histone deacetylation. HDACs are capable of introducing epigenetic modifications and such aberrations contribute to the onset and progression of several human diseases, thus making HDACs a popular therapeutic target. For identifying endogenous class I/II HDAC inhibitors a homogenous, luminogenic HDAC I/II cell based assay was used to measure the relative activity of class I and II HDACs from cells. Wild type HCT-116 cells were used to screen Tox21 libraries for identifying class I/II HDAC inhibitors.
Tox21 Assay Protocol Summary: HCT-116 cells were dispensed at 1,500 per well in 5uL of culture medium into white solid bottom 1536-well plates (Greiner Bio-One, Monroe, NC) using a Multidrop Combi (Thermo Scientific, Waltham, MA) dispenser. The assay plates were incubated at 37 C and 5% CO2 for an overnight, and then 23nL of compounds dissolved in DMSO and positive control were transferred using a Pintool station (Wako, San Diego, CA). The assay plates were incubated at 37C and 5% CO2 for 2hr. After compound treatment, 4uL of HDAC-Glo reagent (Promega Corporation, Madison, WI) was added to each well of the assay plates using Flying Reagent Dispenser (FRD, Aurora Discovery, San Diego, CA) and incubated the assay plates at room temperature for 30min. The luminescence signal was quantified using a ViewLux plate reader (Perkin Elmer, Shelton, CT).
% is scaled to controls: 0 for no effect and ±100 for the full control effect; potency is read from the fitted curve at half-maximal effect.

Row | SMILES | activity change, negative = inhibition | Potency
1 | CC(C)(O)C(=O)c1ccc(OCCO)cc1 | -0.246% (inactive) | –
2 | CC(C)(C)N(CCO)CCO | 1.14% (inactive) | –
3 | C=C(C)C(=O)OCCCCCCCCCCCCCCCCCC | 1.5% [at 19 µM] (inactive) | –
4 | NC(=O)c1ncn([C@@H]2O[C@H](CO)[C@@H](O)[C@H]2O)c1O | -0.181% [at 42.5 µM] (inactive) | –
5 | C=C[Si](OC)(OC)OC | 4.29% (inactive) | –
6 | C=C(C)[C@H]1CC=C(C)CC1 | 4.37% (inactive) | –
7 | CC(C)CCCC(C)CCCC(C)CCCCC(C)CCCC(C)CCCC(C)C (stereo not given) | 1.59% [at 42.5 µM] (inactive) | –
8 | N[C@@H](CS)C(=O)O | 0.523% (inactive) | –
9 | CC/C=C\CCCCO | -1.92% (inactive) | –
10 | O=[N+]([O-])c1ccc(CCO)cc1 | 1.8% (inactive) | –
11 | Nc1ncnc2c1ncn2Cc1c(F)cccc1Cl | 1.05% [at 42.5 µM] (inactive) | –
12 | CCCC(=O)O[C@]1(C(=O)CCl)[C@@H](C)C[C@H]2[C@@H]3CCC4=CC(=O)C=C[C@]4(C)[C@@]3(F)C(=O)C[C@@]21C | -0.25% [at 42.5 µM] (inactive) | –
13 | COc1cccc(Br)c1 | 2.07% (inactive) | –
14 | CC(C)[N+](C)(C)CC(O)COc1cccc2ccccc12 (stereo not given) | -21.1% [at 42.5 µM] (inactive) | –
15 | [O-][N+](=Nc1ccccc1)c1ccccc1 | – | 9.69 µM (active)
16 | OC[C@H]1O[C@@H]2O[C@H]3[C@H](O)[C@@H](O)[C@@H](O[C@H]4[C@H](O)[C@@H](O)[C@@H](O[C@H]5[C@H](O)[C@@H](O)[C@@H](O[C@H]6[C@H](O)[C@@H](O)[C@@H](O[C@H]7[C@H](O)[C@@H](O)[C@@H](O[C@H]8[C@H](O)[C@@H](O)[C@@H](O[C@H]9[C@H](O)[C@@H](O)[C@@H](O[C@H]1[C@H](O)[C@H]2O)O[C@@H]9CO)O[C@@H]8CO)O[C@@H]7CO)O[C@@H]6CO)O[C@@H]5CO)O[C@@H]4CO)O[C@@H]3CO | -2.37% [at 42.5 µM] (inactive) | –
17 | O=C(O)c1ccccc1S | 9.15% [at 42.5 µM] (inactive) | –
18 | CC(C)COC(=O)C(C)C | 3.19% (inactive) | –
19 | CCO[Si](C)(OCC)OCC | 4.73% (inactive) | –
20 | CCC(C(=O)NC(N)=O)c1ccccc1 (stereo not given) | 0.627% (inactive) | –

Row | SMILES | activity change, negative = inhibition | Potency
21 | O=c1[nH]c(=O)n([C@H]2O[C@H](CO)[C@@H](O)[C@@H]2O)cc1/C=C\Br | 4.97% [at 42.5 µM] (inactive) | –
22 | C=C(C)[C@@H]1CCC2=CC(=O)C[C@@H](C)[C@]2(C)C1 | -1.62% (inactive) | –
23 | C=C(C)C(=O)NCCC[N+](C)(C)C | 8.54% (inactive) | –
24 | NC(=O)Nc1nc2ccccc2[nH]1 | -16.2% (inactive) | –
25 | C[C@H](O)C(=O)Nc1c(I)c(C(=O)NC(CO)CO)c(I)c(C(=O)NC(CO)CO)c1I | -1.62% [at 42.5 µM] (inactive) | –
26 | CC(C)c1ccc2oc3nc(N)c(C(=O)O)cc3c(=O)c2c1 | – | 0.266 µM (active)
27 | CC(C)(C)CC(C)(C)N | -0.237% (inactive) | –
28 | CC(C)=CCC/C(C)=C/C(=O)O | 1.37% (inactive) | –
29 | CCCCCCCCCCCCI | 3.82% (inactive) | –
30 | Nc1ccn(C2CO[C@H](CO)O2)c(=O)n1 (stereo not given in full) | 0.923% [at 42.5 µM] (inactive) | –
31 | COc1ccc2cc(C=O)ccc2c1 | -15.7% [at 42.5 µM] (inactive) | –
32 | CCCCCCOC(=O)c1ccccc1O | -21.4% (inactive) | –
33 | CSc1ccc(C=O)cc1 | -4.12% (inactive) | –
34 | C1C2OC2C2C1C1CC2C2OC12 (stereo not given) | 1.38% (inactive) | –
35 | CC(C)CCOC(=O)CC(C)C | 9.09% (inactive) | –
36 | CCCC=O | -2.68% (inactive) | –
37 | CCOC(=O)[C@H](CCc1ccccc1)N[C@@H](C)C(=O)N1CCC[C@H]1C(=O)O | -0.197% [at 42.5 µM] (inactive) | –
38 | O=C(O)C1CCC1 | 2.59% [at 42.5 µM] (inactive) | –
39 | C=CC(=O)OCCCCCC | 3.18% (inactive) | –
40 | CC1(C)SC(C)(C)SC(C)(C)S1 | 0.187% (inactive) | –
